Potency and fluorescence, % of fluorescent control data for 40 compounds are collected here from PubChem BioAssay (Tox21).

The source made the active and inactive calls. Entries that show only a call come without a potency. Calls come from the whole dose curve; as a rule, active = well fitted curve in the direction sought with a large enough effect in the repeat runs; inconclusive = weak or mixed curves; inactive = flat fitted curve, though single readings scatter.

The nature of the assay: qHTS assay to test for compound auto fluorescence at 460 nm (blue) in HEK293 cell free culture (AID 720681). The settings on record: cell-free medium, autofluorescence 405/460 nm (blue); series mostly up to 91.3 µM. An excerpt:
U.S. Tox21 Program National Center for Advancing Translational Sciences [NCATS] NIH Chemical Genomics Center [NCGC] U.S. Environmental Protection Agency [EPA] National Institutes of Environmental Health Sciences [NIEHS] National Toxicology Program [NTP] U.S. Food and Drug Administration [FDA] Tox21 Assay Overview: Compound auto fluorescence often interferes with screening of the compound library against various biological targets and signaling pathways. Some of these compounds may have fluorophoric properties. Such properties may interfere with the assay outputs resulting in false positives and/or negatives. To decrease such complications and ensure the compound activities are relevant in terms of biological response, the Tox21 10K compound library was screened for auto fluorescence. From the fluorophores used as reporter signals in our screening assays, the auto fluorescence equivalencies of compounds against three fluorophores have been evaluated: Triamterene, Fluorescein and Rose Bengal sodium for blue, green and red fluorescence, respectively. The fluorescence intensities were measured using Excitation/Emission wavelengths at 405/460nm, 485/535nm and 540/590nm for blue, green and red labels, respectively. This assay includes the blue fluorescence data.
Tox21 Assay Protocol Summary: 5 uL of culture medium (DMEM containing 10% FBS) per well was dispensed into black wall/clear bottom 1536-well plates using a Multidrop Combi Dispenser (ThermoFisher Scientific, Waltham, MA). After 23 nL compound or DMSO vehicle was transferred into assay plate by a pintool work station (Kalypsys, San Diego, CA), fluorescence intensities in the assay plates were measured by an Envision (PerkinElmer, Shelton, CT) plate reader using three labels for measuring blue, green and red fluorescence at […] 460, 535 and 590nm respectively.
On the technique in general: Quantitative high-throughput screening tests each substance at several concentrations.
As for `C=CC(=O)OCC(C)OCC(C)OCC(C)OC(=O)C=C` (stereo not given), the Potency entry is “inactive”.

As to `NCCCN(CCO)CCO`, the Potency entry was “inactive”.

Turning to `CCCC[C@H]1CN(CC2CCOCC2)C(=O)OC12CCN(C1(C)CCN(C(=O)c3c(C)ncnc3C)CC1)CC2`, the Potency entry is “inactive”.

Take `CCCCCCCCN(C)C`: the Potency entry is “inactive”.

As for `CCOc1cc(OCC)c(C(=O)CCC(=O)O)cc1OCC`, the Potency result was “inactive”.

For the compound `O=C(O)Cn1c(C(=O)Nc2nc(-c3ccccc3Cl)cs2)cc2ccccc21`, the Potency result was “inactive”.

Regarding `N=C(N=C(N)N)N1CCOCC1`, the fluorescence, % of fluorescent control was 0.0143% [at 18.6 µM] (inactive).

In the case of `CN1CCC(=C2c3ccccc3CCc3sccc32)CC1`, the Potency entry is “inactive”.

As for `C1CCC2OC2C1` (stereo not given), the Potency result is “inactive”.

Take `CN(C)C/C=C(/c1ccc(Br)cc1)c1cccnc1`: the Potency result is “inactive”.

For the compound `CCCCCCc1ccc(N)cc1`, the Potency result was “inactive”.

For the compound `COCCCCCCCCOCCC[Si](C)(O[Si](C)(C)C)O[Si](C)(C)C`, the Potency result is “inactive”.

On to `CCCCOC(O)CC` (stereo not given), for which the Potency entry was “inactive”.

For the compound `Cc1ccc(O)c([C@H](CCN(C(C)C)C(C)C)c2ccccc2)c1`, the Potency entry was “inactive”.

With `C=CC(=O)OCCOC(=O)CCC(=O)O`, the Potency entry is “inactive”.

As to `FC(F)(F)C(F)(F)C(F)(F)C(F)(F)C(F)(F)C(F)(F)CCI`, the Potency result is “inactive”.

On to `CC(C)=CCCC(C)CC=O` (stereo not given), for which the Potency result was “inactive”.

In the case of `CC(C(=O)O)c1ccc(C(=O)c2ccccc2)s1` (stereo not given), the fluorescence, % of fluorescent control is -0.0527% [at 18.6 µM] (inactive).

Take `O=S1(=O)c2cccc3cccc(c23)N1CCCN1CCN(c2ccc(F)cc2)CC1`: the Potency result is “inactive”.

As to `CC(C)(C)c1cc(CO)cc(C(C)(C)C)c1O`, the Potency entry was “inactive”.

As to `O=C(CC(=O)c1ccccc1)c1ccccc1`, the Potency entry is “inactive”.

With `CC[C@]12CCCN3CCc4c(n(c5ccccc45)C(=O)C1)[C@@H]32`, the fluorescence, % of fluorescent control was -0.0431% [at 18.6 µM] (inactive).

On to `CC1=CCC(C(C)C)C=C1` (stereo not given), for which the Potency result was “inactive”.

On to `CC[C@H](C)[C@H](N)C(=O)O`, for which the Potency entry is “inactive”.

As to `CNS(=O)(=O)Cc1ccc2[nH]cc(CCN(C)C)c2c1`, the Potency result is “inactive”.

As for `OC(CCN1CCCCC1)(c1ccccc1)C1CCCCC1` (stereo not given), the Potency result was “inactive”.

Turning to `CCOC(=O)CC(C)C`, the Potency entry is “inactive”.

On to `Nc1cnn([C@@H]2O[C@H](CO)[C@@H](O)[C@H]2O)c(=O)n1`, for which the Potency entry was “inactive”.

With `O=C(CCN1CCN2CCCC2C1)N1c2ccccc2Sc2ccc(Cl)cc21` (stereo not given), the Potency result is “inactive”.

Turning to `CCCC(=O)OCC`, the Potency result is “inactive”.

Regarding `OCC1CC2CC1C1CCC(CO)C21` (stereo not given), the Potency entry is “inactive”.

On to `O=C1[C@H](CC[C@H](O)c2ccc(F)cc2)[C@@H](c2ccc(O)cc2)N1c1ccc(F)cc1`, for which the Potency entry is “inactive”.

For the compound `Cc1c(Cn2ccnc2)c2ccccc2n1CCC(=O)O`, the Potency result is “inactive”.

For the compound `CC(Cc1cccc(C(F)(F)F)c1)NCCOC(=O)c1ccccc1` (stereo not given), the Potency entry is “inactive”.

Turning to `CCCCOCCOCCOCCOCCO`, the Potency result was “inactive”.

On to `O=C(Nc1ccccc1)OCC(CN1CCCCC1)OC(=O)Nc1ccccc1` (stereo not given), for which the fluorescence, % of fluorescent control was -0.0858% [at 18.6 µM] (inactive).

On to `CCCCCCCCCC(=O)OCC`, for which the Potency result is “inactive”.

On to `CCN1CCC[C@H]1CNC(=O)c1c(OC)ccc(Br)c1OC`, for which the Potency result is “inactive”.

As to `CC/C(=C\C(=N/O)C(N)=O)C(C)[N+](=O)[O-]` (stereo not given), the Potency result was “inactive”.

Consider `c1ccc(-c2nc[nH]c2-c2ccccc2)cc1`, for which the Potency entry is “inactive”.
